# Data: PubChem BioAssay AID1671193 (National Center for Advancing Translational Sciences (NCATS), 2021)
# About 180 (0.12%) of roughly 150,000 compounds were called active. About 6% were inconclusive and are not listed. The entries come from a sample that favours actives as a whole. Unmarked numbers belong to inactive results. Calls follow the shape of the dose curve; as a rule, active = well fitted cell-killing curve with a large enough effect; inconclusive = small, poorly fitted or top-dose-only effect, or effect the other way; inactive = flat fitted curve, though single readings scatter.
# Test: GF-AFC viability counterscreen for inhibitors of alpha-synuclein gene (SNCA) expression; also: nearly all actives have a fitted effect of over 30% in size
# Settings: HEK-293-SNCA-luc viability, GF-AFC fluorescence, 24 h; series mostly up to 57.1 µM; activity change, negative = cytotoxicity: at the top concentration
# Source text: Assay Submitter (PI): Daniel R. Scoles Ph.D.
# Department of Neurology, University of Utah, Salt Lake City, Utah
# Accumulation of alpha-synuclein is a main underlying pathological feature of Parkinson's disease (PD) and alpha-synucleinopathies, for which lowering expression of the alpha-synuclein gene (SNCA) is a potential therapeutic avenue. Using a cell-based luciferase reporter of SNCA expression we performed a quantitative high throughput screen (qHTS) of 155,885 compounds in dose response. The screening assay was generated using genome editing to insert the luciferase gene downstream and in frame of the SNCA gene in HEK-293 cells (1). A viability counterscreen using GF-AFC was used to eliminate cytotoxic and false positive compounds. After in silico analysis (clustering, removal of frequent hitter nuisance chemotypes), inhibitor compounds from the primary screen were selected for follow up and re-tested at 11-doses in the SNCA-luc cells (luciferase and GF-AFC confirmation), and in CMV-luc expressing cell line to flag general transcriptional repressors.
# Described herein are the results of the GF-AFC viability counterscreen for SNCA inhibitors; inactivity (no decrease in fluorescence signal, not cytotoxic) is the desired output for this assay.
# 1. Dansithong, W., Paul, S., Scoles, D. R., Pulst, S. M., and Huynh, D. P. (2015) Generation of SNCA Cell Models Using Zinc Finger Nuclease (ZFN) Technology for Efficient High-Throughput Drug Screening. PLoS ONE 10, e0136930.
# SEQUENCE No. (e.g., 1, 2, 3, etc.); […] (e.g., Cells, Incubation, Reagent, etc.); VALUE; DESCRIPTION
# 1; Cells; 4 uL; Dispense 1500 HEK-293-SNCA-luc cells/well into Greiner 1536-well white / solid bottom tissue culture treated plate. The plate was covered with metal lids with gas-exchange holes.
# 2; Incubate; 24 hours; Incubate at 37C, 5% CO2, 95% RH.
# 3; Compounds; 23 nL; Compounds and controls were transferred via a Kalypsys Pin Tool (Wako USA) equipped with a 1536-slotted pin array. The plate was covered with metal lids with gas-exchange holes.
# 4; Incubate; 24 hours; Incubate at 37C, 5% CO2, 95% RH.
# 5; Dispense; 1 uL; Dispense Gly-Phe-7-amino-4-trifluoromethylcoumarin (GF-AFC, prepared at 125 uM in PBS) was added. The plate was covered with metal lids with gas-exchange holes.
# 6; Incubate; 30 min; Incubate at 37C, 5% CO2.
# 7; Detector; Fluorescence; Measure fluorescence with ViewLux microplate reader (PerkinElmer) equipped with 405/10 excitation and 540/25 emission filters.
# 8; Dispense; 3 uL; Dispense ONE-Glo ([…]) lucifase detection reagent was added to each well. Plates were covered with metal lids with gas-exchange holes.
# 9; Incubate; 15 min; Incubate at room temperature.
# 10; Detector; Luminescence; Measure luminescence with ViewLux microplate reader (PerkinElmer) equipped with clear filters.
# NOTES (numbers refer to sequence above)
# 1; HEK-293-SNCA-luc were cultured and suspended in phenol-red free DMEM (4.5 g/L glucose, 25 mM HEPES, cat #21063 (Thermo)).
# 3; Compounds were added to the assay plate in an 11-point intra plate dose response, 1:3 titration in DMSO with a final concentration range of […]. Vehicle-only plates, with DMSO being pin-transferred to every well, were inserted at the beginning of screening runs to confirm expected assay performance. Activity was normalized to wells containing medium only (-100% activity, full inhibition) and SNCA-luc cells treated with DMSO vehicle control (0% activity), contained on the same plate as test samples.
# 10; Signals were analyzed, and dose-response curves were fit using the Hill equation. Compounds in curve classes -1.1, -1.2, -2.1, -2.2 in the SNCA-luc assay were considered active. Compounds were eliminated from further consideration if also active (curve class -1.1, -1.2, -1.3, -1.4, -2.1, -2.2, -2.3, -2.4) in the GF-AFC cytotoxicity assay.
# Potency is read from the fitted curve at half-maximal effect.
Structure (SMILES),"activity change, negative = cytotoxicity",Potency
COC[C@@H]1[C@H](NC(=O)C2(Cn3ccnc3)CC2)[C@@H]2CCO[C@H]12,0.192% (inactive),
O=C(CCC[C@H]1NC[C@@H]2C[C@H]1CN(Cc1ccccc1)C2)N1CCN(C2CCCCC2)CC1,-23.5% (inactive),
COc1ccc(S(=O)(=O)N2C[C@@H]3C[C@H](C2)c2c(NC(=O)C4CCCCC4)ccc(=O)n2C3)cc1,-4.88% (inactive),
O=C(Nc1ccccc1)N1CCC(C(=O)N2CCCC(c3nc4ccncc4[nH]3)C2)CC1 (stereo unspecified),-0.207% (inactive),
COc1ccc2cc(CN3CCNC(=O)C3C)c(-c3cccs3)nc2c1 (stereo unspecified),-3.98% (inactive),
CCC1Oc2ccc(NC(=O)c3c(F)cccc3F)cc2CN(CCc2ccc(F)cc2)C1=O (stereo unspecified),6.09% (inactive),
COc1cc(CNCCOc2ccccc2)ccc1OCC(O)CN1CCOCC1 (stereo unspecified),-10.6% (inactive),
O=C(NC1CCN(c2cc(-c3cccs3)[nH]n2)C1)c1ccc(Br)cc1 (stereo unspecified),-25.9% (inactive),
CCCCN(CC#Cc1ccccc1)C(=O)c1cc(=O)n(C)c(=O)n1C,-8.83% (inactive),
CCOc1ccc(N(Cc2ccccc2)C(=O)c2nc(S(C)(=O)=O)ncc2Cl)cc1,,5.62 µM (active)
Cn1nccc1C(=O)NCCC1CCN(C(=O)Nc2ccccc2)CC1,-3.2% (inactive),
O=C(O)CCNC(=O)Cn1nc2c(cc1=O)CCCC2,3.69% (inactive),
COC(=O)C1=C(C)N=C2SC=C(CC(=O)N3CCCC3)N2C1c1cccc(F)c1 (stereo unspecified),-2.14% (inactive),
O=C(NC[C@H]1OC[C@@H](NCc2ccccn2)[C@@H]1O)C1CCCC1,-11.2% [at 87.6 µM] (inactive),
CCOc1ccc(N(Cc2ccccc2)C(=O)c2nc(SCC)ncc2Cl)cc1,-2.22% (inactive),
COc1cccc(-c2cn3c(n2)N(C(=O)Cc2ccccc2)CCC3)c1,4.12% (inactive),
COc1ccc(-c2nc(C(C)C)nc3c2CCN([S+](=O)([O-])c2cccc(C(F)(F)F)c2)CC3)cc1,-10.8% (inactive),
CC1(c2ccccc2)N(Cc2ccc(O)cc2)C(=O)OC12CCN(Cc1ccc(C#N)cc1)CC2 (stereo unspecified),-18.3% (inactive),
COC(=O)[C@@H]1Cc2c([nH]c3ccccc23)[C@H]2C[C@H](NCCNC(C)=O)C[C@@H](c3ccc(C)cc3)N21,-6.82% (inactive),
COCC1CN(C2CCC2)CC12CCN(C(=O)c1ccc(C)s1)CC2 (stereo unspecified),11.7% (inactive),
COc1ccc(S(=O)(=O)N2CCC(n3cnnc3-c3ccccc3)CC2)cc1Cl,11.8% (inactive),
COC(=O)CNC(=O)C1CCCN1Cc1ccc(-c2cc(C)cc(C)c2)cc1 (stereo unspecified),5.59% (inactive),
CCOc1ccccc1NC(=O)N1CCCN(C)c2ccccc21,-9.62% (inactive),

Structure (SMILES),"activity change, negative = cytotoxicity",Potency
Cc1ccc(CN2CCCN(Cc3ccncc3)C(c3ccccc3)CC(=O)NCC2)s1 (stereo unspecified),1.35% (inactive),
O=C(COc1ccc(F)cc1)NC1CCN(c2cc(-c3ccccc3)[nH]n2)CC1,1.28% (inactive),
O=C(NC1CCCc2c1[nH]c1c(Cl)cccc21)c1ccco1 (stereo unspecified),-11.1% (inactive),
COc1ccc(S(=O)(=O)N2CCC3(CCC(=O)N(CC4CC4)CC3)CC2)cc1,3.17% (inactive),
COc1ccc(NC(=O)N2CCCC(Cc3noc(-c4ccccc4)n3)C2)cc1 (stereo unspecified),-21.5% (inactive),
O=C1Nc2ccccc2CC12CCCN2Cc1ccccc1 (stereo unspecified),-8.5% [at 87.6 µM] (inactive),
CCOc1ccc(CC(=O)N2CCC(C3CCN(C(=O)NC)CC3)C2)cc1 (stereo unspecified),6.55% [at 12.5 µM],
COc1cccc(-c2cccc(CN3CCCC3C(=O)NCC(C)C)c2)c1 (stereo unspecified),-9.2% (inactive),
CCOc1ccc(C(=O)N2C[C@@H](CO)[C@H](c3ccncc3)C2)cc1,7.42% (inactive),
COc1cccc(-c2cc(-c3nc(-c4ccc5nc[nH]c5c4)no3)[nH]n2)c1,-0.573% (inactive),
CCOc1ccccc1CN1CCC(Cc2nc(-c3cccnc3)n[nH]2)C1 (stereo unspecified),-0.241% (inactive),
O[C@@H]1C[C@@H](c2nc(-c3ccc4c(c3)OCO4)no2)N(Cc2ccc(-c3ccccn3)cc2)C1,3.7% (inactive),
COCCC(=O)N1CCCCCCNC(=O)[C@@H]2CCCC[C@@H]21,-2.24% (inactive),
CCNC(=O)N1CCCC1c1noc(CCC(=O)NC2CCCC2)n1 (stereo unspecified),0.282% (inactive),
O=C1C2CN(Cc3ccc4[nH]ccc4c3)CCC2OCCN1Cc1ccccc1F (stereo unspecified),-5.56% [at 87.6 µM] (inactive),
CSc1oc(-c2cccs2)nc1S(=O)(=O)c1ccc(Br)cc1,1.94% (inactive),
Cc1ccc(C(=O)N2CCC(C(=O)N3CCC(c4nc5ncccc5[nH]4)CC3)C2)cc1 (stereo unspecified),0.717% (inactive),
CCN1CCN(C(=O)c2cn3cc(-c4ccc(C(F)(F)F)cc4)sc3n2)CC1,4.72% (inactive),
COCCC1(NS(C)(=O)=O)CCN(C(=O)c2ccc(OC)nc2OC)CC1,0.208% (inactive),
CN(C)Cc1cccc(-c2cc(-c3ccncc3)c3cncn3c2)c1,0.379% [at 87.6 µM] (inactive),
CCc1cccc(NC(=O)N2[C@@H]3CC[C@H]2CC(NC(=O)c2ccc(F)cc2)C3)c1 (stereo partly specified),-25.3% (inactive),
O=C(Nc1cccc(Cl)c1)C1CCCN(c2ccnc3ccnn23)C1 (stereo unspecified),-11% (inactive),
O=C1CC(c2ccccc2)N(Cc2cn[nH]c2-c2ccc(F)cc2)CCCCCN1 (stereo unspecified),-15.3% (inactive),
